The list is not random: actives were taken first. Their share in the collection is about 7.3%.
Rab9 promoter act = activators of Rab9 promoter. 320,000 tested, 2.8% active. AID 485297. Potency, µM (highest dose often 9.22 µM), for inactives: at the highest dose activation, negative = inhibition, actives largely listed as activators. Huh7 Rab9 promoter-luciferase reporter, luminescence, 24 h; note: % of control where 0% means no effect; nearly all actives have a fitted effect of over 60% in size
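Rab9 promoter-driven luciferase in stably transfected Huh7 cells; 1500 cells/well rested 2 h, exposed to compound in DMSO for 24 h at 37 °C, 5% CO2. Luminescence read 10 min after adding luciferase reagent at ambient temperature.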
SMN2 splice enh = enhancers of SMN2 splice variant expression. HEK293 SMN2-luciferase splicing reporter, luminescence, 30-36 h. Potency, µM (series often up to 46.1 µM), without a hit: at the top dose activity change, positive = activation, hits mostly activators. 210,000 tested, 2.8% active. AID 1458; note: % of control where 0% means no effect; nearly all actives have a fitted effect of over 55% in size
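qHTS luciferase splicing reporter: luminescence rises when SMN2 exon 7 is included in transfected HEK293 cells. Compound exposure lasted 30-36 h at 37C, with 4.5 mM final sodium butyrate as control, followed by a ONE-Glo read.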
Luc counter = Kinase-Glo luciferase inhibition (counter-screen); Q27757; Kinase-Glo luciferase, ATP luminescence, 8 min; Potency, µM (titrated, usually from 38.3 µM), without a hit: top-dose activity change, negative = inhibition, most hits filed as inhibitors; 200,000 tested, 0.28% active; note: % is set by controls: 0 for no effect and ±100 for the full control effect; nearly all actives have a fitted effect of over 60% in size
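Substrate mix (final 50 mM imidazole pH 7.2, 50 mM KCl, 7 mM MgCl2, 10 uM ATP, 0.01% Tween 20, 0.05% BSA) plus pin-tool compound, then Kinase-Glo detection mix; 8 min ambient, luminescence read.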
FLuc modulator = counter-screen for miR-21 project: firefly luciferase inhibitors or activators; P08659; purified FLuc, Km substrates, luminescence inhibition; Potency, µM (highest dose often 57.5 µM), for the others: at the highest dose activity change, negative = inhibition, most hits filed as inhibitors; 360,000 tested, 6.9% active;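 note: plate controls were vehicle for no effect and reference inhibitor for full effect; nearly all actives have a fitted effect of over 55% in size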
Target sequence (P08659 whole entry, looked up): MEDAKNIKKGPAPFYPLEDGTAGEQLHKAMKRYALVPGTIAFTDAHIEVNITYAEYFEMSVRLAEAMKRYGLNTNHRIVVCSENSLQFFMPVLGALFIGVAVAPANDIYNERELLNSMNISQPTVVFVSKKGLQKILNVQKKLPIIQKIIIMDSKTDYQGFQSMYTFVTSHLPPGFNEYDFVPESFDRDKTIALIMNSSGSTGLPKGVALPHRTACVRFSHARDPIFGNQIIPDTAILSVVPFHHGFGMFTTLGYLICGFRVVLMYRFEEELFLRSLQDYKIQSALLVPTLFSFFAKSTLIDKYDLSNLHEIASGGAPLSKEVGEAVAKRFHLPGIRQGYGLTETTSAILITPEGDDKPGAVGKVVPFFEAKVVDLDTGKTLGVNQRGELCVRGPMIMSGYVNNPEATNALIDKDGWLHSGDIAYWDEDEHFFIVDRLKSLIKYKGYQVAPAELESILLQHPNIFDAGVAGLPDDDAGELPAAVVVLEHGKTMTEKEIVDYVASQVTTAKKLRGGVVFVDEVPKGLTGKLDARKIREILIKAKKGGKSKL
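Purified P. pyralis luciferase, 10 nM final, with Km-level 10 uM D-luciferin and 10 uM ATP in 50 mM Tris acetate pH 7.5, 10 mM Mg acetate, 0.01% Tween-20, 0.05% BSA; 6-point qHTS titration about 60 µM downward; luminescence read.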
NPC1 promoter act = activators of NPC1 promoter. Huh7 NPC1 promoter luciferase reporter, 24 h. Potency, µM (titrated, usually from 9.22 µM), without a hit: top-dose activation, most hits filed as activators. 320,000 tested, 2.4% active. AID 485313; note: % of control where 0% means no effect; nearly all actives have a fitted effect of over 60% in size
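Cells: Huh7 expressing luciferase under the NPC1 promoter, 1500/well. Seeded 2 h, compound added, incubated 24 h at 37 °C. Luciferase reagent, 10 min ambient, then luminescence.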
ELG1 genotoxic = inducers of genotoxicity in HEK293T ELG1-luciferase cells. HEK293T ELG1-luciferase reporter, luminescence, 16 h. Potency, µM (highest dose often 46 µM), without a hit: at the top dose activity change, positive = activation, most hits filed as activators. 330,000 tested, 1.3% active; note: % of control where 0% means no effect; nearly all actives have a fitted effect of over 60% in size
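After overnight (16 hr) compound treatment at 37 °C, ELG1-luciferase HEK293T cells were lysed with ONE-Glo; luminescence quantified 30 min later at room temperature.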
* hit, by the source's call. Calls come from the whole dose curve; as a rule, active = well fitted curve in the direction sought with a large enough effect; inconclusive = small, poorly fitted or top-dose-only effect, or another doubt; inactive = no such curve, though single readings can be large; an effect the other way counts as inactive or inconclusive. Potency is the fitted concentration of half-maximal effect.

Results for CCc1ccccc1NC(=O)c1cc2sccc2n1C ?
Rab9 promoter act: inconclusive; SMN2 splice enh: 9.6%; Luc counter: 1.5%; FLuc modulator: inconclusive; NPC1 promoter act: 1.4%; ELG1 genotoxic: 2.8%

Results for CCOC(=O)c1c(NC(=O)c2cc(-c3cccc(Cl)c3)on2)sc(C(C)=O)c1C ?
SMN2 splice enh: -2.2%; FLuc modulator: -6.0%

Results for Clc1ccc(NCc2nc3ccccc3n2CCOc2ccccc2)cc1 ?
SMN2 splice enh: -30.2%; FLuc modulator: inconclusive

Results for Cc1cc(OCc2nc(-c3cccnc3)no2)c(C)cc1Br ?
Rab9 promoter act: 11.9%; SMN2 splice enh: -3.2%; Luc counter: -1.6%; FLuc modulator: 6.4%; NPC1 promoter act: 11.4%; ELG1 genotoxic: 13.1%

What do the screens show for `O=C(NC1CCCCC1)c1cc2ccccc2cc1O`?
Rab9 promoter act: 22.5%; FLuc modulator: 16.9µM*; NPC1 promoter act: inconclusive; ELG1 genotoxic: 4.5%

Results for Cc1nc(Nc2ccc(S(N)(=O)=O)cc2)sc1-c1ccccc1 ?
Rab9 promoter act: 17.0%; FLuc modulator: 21.3µM*; NPC1 promoter act: 27.7%; ELG1 genotoxic: 16.6%

Results for C/C(=N\OCc1nc2ccccc2c(=O)n1/N=C/c1cc([N+](=O)[O-])ccc1O)c1ccccc1 ?
Rab9 promoter act: 13.2%; FLuc modulator: 23.9µM*; NPC1 promoter act: 15.9%; ELG1 genotoxic: 17.3%

How did Cc1cc(SC(C)C(=O)Nc2ncc(Cl)cc2Cl)nc2ccccc12 (stereo unspecified) do in these assays?
Rab9 promoter act: -0.3%; SMN2 splice enh: 3.55µM*; Luc counter: 3.9%; FLuc modulator: -11.5%; NPC1 promoter act: -1.7%; ELG1 genotoxic: -5.1%

How did Cc1cc(N)n2nc(-c3ccccc3)c(-c3ccccc3)c2n1 do in these assays?
Rab9 promoter act: 0.3%; FLuc modulator: -10.5%; NPC1 promoter act: -5.5%; ELG1 genotoxic: 5.5%

Results for COc1ccc(C(=O)Nc2cc(C(C)=O)c(/C=C/N(C)C)oc2=O)cc1 ?
Rab9 promoter act: 4.3%; SMN2 splice enh: -5.1%; Luc counter: -7.4%; FLuc modulator: inconclusive; NPC1 promoter act: -2.9%; ELG1 genotoxic: -0.3%

What do the screens show for `COc1cccc(C(=O)NC23CC4CC(CC(C4)C2)C3)c1`?
Rab9 promoter act: 3.8%; FLuc modulator: 16.9µM*; NPC1 promoter act: 2.8%; ELG1 genotoxic: 9.6%

Results for CSc1ccccc1OCc1cc(C(=O)N2CCN(c3ccccc3)CC2C)no1 (stereo unspecified) ?
Rab9 promoter act: 4.47µM*; FLuc modulator: 15.1µM*; NPC1 promoter act: inconclusive; ELG1 genotoxic: 13.4%

What do the screens show for `CCCC(=O)NCC(c1ccc2c(c1)OCO2)N1CCN(c2ccccc2)CC1` (stereo unspecified)?
FLuc modulator: -2.3%

How did Cn1c(SCC(=O)c2ccccc2)nnc1-c1ccncc1 do in these assays?
Rab9 promoter act: -4.3%; SMN2 splice enh: 3.3%; Luc counter: -2.3%; FLuc modulator: -0.5%; NPC1 promoter act: 1.2%; ELG1 genotoxic: 3.2%

Results for Cc1nc2sc(C(=O)Nc3ccc(F)cc3)c(N)c2c(-c2ccc(Br)cc2)c1C(=O)Nc1ccc(Cl)cc1 ?
SMN2 splice enh: 1.1%; FLuc modulator: -1.9%

Results for COc1ccc(-n2cnc3cc(NC(=O)c4ccco4)ccc32)cc1 ?
Rab9 promoter act: 1.7%; SMN2 splice enh: -15.9%; Luc counter: -2.8%; FLuc modulator: 13.5µM*; NPC1 promoter act: 4.1%; ELG1 genotoxic: 14.7%

How did Cc1ccc(S(=O)(=O)n2nc(C)c(S(=O)(=O)N3CCC(C)CC3)c2C)cc1 do in these assays?
FLuc modulator: -0.1%

How did Cc1nc(SCc2ccccc2)nc2c1CCC2 do in these assays?
Rab9 promoter act: inconclusive; SMN2 splice enh: 11.2µM*; Luc counter: -0.1%; FLuc modulator: 16.9µM*; NPC1 promoter act: inconclusive; ELG1 genotoxic: inconclusive
